# Test results: PubChem BioAssay (Tox21)
# Records with an inconclusive call do not appear. A call without a number means that no potency is given here. Values without a mark were called inactive. Activity calls are given as the source filed them. Calls come from the whole dose curve; as a rule, active = well fitted cell-killing curve with a large enough effect in the repeat runs; inconclusive = weak or mixed curves, or effect the other way; inactive = flat fitted curve, though single readings scatter.
# Test: cAMP Responsive Elements (CRE) small molecule antagonists, cell-based qHTS assay: qHTS cell viability counter screen (AID 2060913); note: nearly all actives have a fitted effect of over 40% in size
# Conditions: CRE-bla HEK293T viability, CellTiter-Glo luminescence, 5 h; series mostly up to 92.4 µM
# In short: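 Cytotoxicity read in the same wells as the CRE-bla HEK293T antagonist assay: after 3 h compound with 0.25 uM NKH477 final and 2 h beta-lactamase substrate, CellTiter-Glo luminescence measured.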
SMILES,Potency,"viability change, negative = cytotoxic"
CCOc1ccccc1O[C@H](c1ccccc1)[C@H]1CNCCO1,inactive,–
COc1cc2c(cc1OC)C(=O)C(CC1CCN(Cc3ccccc3)CC1)C2 (stereo not given),inactive,–
Nc1nc(Cl)cc(Cl)n1,inactive,–
CC1CCCCC1,inactive,–
CCC(C=O)CC,inactive,–
CC(C)CC(=O)N[C@H](C(=O)N[C@H](C(=O)N[C@@H](CC(C)C)[C@@H](O)CC(=O)N[C@@H](C)C(=O)N[C@@H](CC(C)C)[C@@H](O)CC(=O)O)C(C)C)C(C)C,inactive,–
O=S(O)O,–,17.7% [at 18.9 µM]
CCCC(CC)c1ccccc1 (stereo not given),inactive,–
COc1ccc(C(=O)c2ccccc2O)c(O)c1,inactive,–
CC(C)OC(=O)CCCCC(=O)OC(C)C,inactive,–
CC[N+](CC)(CCNC(=O)C(=O)NCC[N+](CC)(CC)Cc1ccccc1Cl)Cc1ccccc1Cl,inactive,–
O=C1NS(=O)(=O)c2ccccc21,inactive,–
CC1(C)COCN1,inactive,–
C[C@]12CCC(=O)C=C1CC[C@H]1[C@@H]3CC[C@](O)(C(=O)CO)[C@@]3(C)C[C@H](O)[C@@]12F,inactive,–
O=C[C@@H](O)[C@H](O)[C@H](O)CO,inactive,–
COC(=O)Nc1nc2ccc(C(=O)C3CC3)cc2[nH]1,inactive,–
CCCCOCCOC(=O)COc1nc(Cl)c(Cl)cc1Cl,inactive,–
CO[C@@]1(NC(=O)Cc2cccs2)C(=O)N2C(C(=O)O)=C(COC(N)=O)CS[C@@H]21,inactive,–
c1ccc(CN(CC2=NCCN2)c2ccccc2)cc1,inactive,–
CCOCN(C(=O)CS(=O)(=O)O)c1c(C)cccc1CC,inactive,–

SMILES,Potency,"viability change, negative = cytotoxic"
Cc1ccc(S(=O)(=O)O)cc1,inactive,–
Sc1nc2ccccc2s1,inactive,–
Cn1c(=O)c2c(ncn2CC(O)CO)n(C)c1=O (stereo not given),inactive,–
CCCN(CCC)C(=O)C(CCC(=O)OCCCN1CCN(CCOC(=O)Cc2c(C)n(C(=O)c3ccc(Cl)cc3)c3ccc(OC)cc23)CC1)NC(=O)c1ccccc1 (stereo not given),inactive,–
CCCCCCCCCCCCCCBr,inactive,–
O=S1OCCO1,inactive,–
Clc1sc(Cl)c(Cl)c1Cl,inactive,–
COC(=O)c1ccc2cc(C(=O)OC)ccc2c1,–,9.85% [at 18.9 µM]
C=CC1CO1 (stereo not given),inactive,–
CC(C)=CCCC(C)O (stereo not given),inactive,–
CCCCC(C)C(=O)O (stereo not given),inactive,–
CCCCCCCCCCCCCC(=O)O,inactive,–
CCCc1ncc(C(=O)O)s1,inactive,–
C=C(C)[C@@H]1CCC2=CCC[C@@H](C)[C@]2(C)C1,inactive,–
CCO/C=C1\N=C(c2ccccc2)OC1=O,inactive,–
CC1(C)CC(N)CC(C)(CN)C1 (stereo not given),inactive,–
O=C(O)CN(CCN(CC(=O)O)CC(=O)O)CC(=O)O,–,3.3% [at 3.27 µM]
CCCCCCCC(=O)OCC(COC(=O)CCCCCCC)OC(=O)CCCCCCC,inactive,–
C=C1CCC2CC1C2(C)C (stereo not given),inactive,–
Nc1ccc2cc3ccc(N)cc3nc2c1,inactive,–

# Test: cAMP Responsive Elements (CRE) small molecule agonists, cell-based qHTS assay: qHTS cell viability counter screen (AID 2060914);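 note: viability read after 3 h of compound exposure; nearly all actives have a fitted effect of over 50% in size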
# Conditions: CRE-bla HEK293T viability, CellTiter-Glo luminescence, 5 h; series mostly up to 92.4 µM
# In short: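 Cytotoxicity counter screen multiplexed with the CRE-bla reporter assay in HEK 293T cells: 3 h compound exposure at 37 °C, followed by CellTiter-Glo luminescence measured in the same wells.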
SMILES,Potency,"activity change, negative = cytotoxicity"
CCOc1ccccc1O[C@H](c1ccccc1)[C@H]1CNCCO1,inactive,–
COc1cc2c(cc1OC)C(=O)C(CC1CCN(Cc3ccccc3)CC1)C2 (stereo not given),inactive,–
Nc1nc(Cl)cc(Cl)n1,inactive,–
CC1CCCCC1,inactive,–
CCC(C=O)CC,inactive,–
CC(C)CC(=O)N[C@H](C(=O)N[C@H](C(=O)N[C@@H](CC(C)C)[C@@H](O)CC(=O)N[C@@H](C)C(=O)N[C@@H](CC(C)C)[C@@H](O)CC(=O)O)C(C)C)C(C)C,inactive,–
O=S(O)O,–,3.71% [at 18.9 µM]
CCCC(CC)c1ccccc1 (stereo not given),inactive,–
COc1ccc(C(=O)c2ccccc2O)c(O)c1,inactive,–
CC(C)OC(=O)CCCCC(=O)OC(C)C,inactive,–
CC[N+](CC)(CCNC(=O)C(=O)NCC[N+](CC)(CC)Cc1ccccc1Cl)Cc1ccccc1Cl,inactive,–
O=C1NS(=O)(=O)c2ccccc21,inactive,–
CC1(C)COCN1,inactive,–
C[C@]12CCC(=O)C=C1CC[C@H]1[C@@H]3CC[C@](O)(C(=O)CO)[C@@]3(C)C[C@H](O)[C@@]12F,inactive,–
O=C[C@@H](O)[C@H](O)[C@H](O)CO,inactive,–
COC(=O)Nc1nc2ccc(C(=O)C3CC3)cc2[nH]1,inactive,–
CCCCOCCOC(=O)COc1nc(Cl)c(Cl)cc1Cl,inactive,–
CO[C@@]1(NC(=O)Cc2cccs2)C(=O)N2C(C(=O)O)=C(COC(N)=O)CS[C@@H]21,inactive,–
c1ccc(CN(CC2=NCCN2)c2ccccc2)cc1,inactive,–
CCOCN(C(=O)CS(=O)(=O)O)c1c(C)cccc1CC,inactive,–

SMILES,Potency,"activity change, negative = cytotoxicity"
Cc1ccc(S(=O)(=O)O)cc1,inactive,–
Sc1nc2ccccc2s1,inactive,–
Cn1c(=O)c2c(ncn2CC(O)CO)n(C)c1=O (stereo not given),inactive,–
CCCN(CCC)C(=O)C(CCC(=O)OCCCN1CCN(CCOC(=O)Cc2c(C)n(C(=O)c3ccc(Cl)cc3)c3ccc(OC)cc23)CC1)NC(=O)c1ccccc1 (stereo not given),inactive,–
CCCCCCCCCCCCCCBr,inactive,–
O=S1OCCO1,inactive,–
Clc1sc(Cl)c(Cl)c1Cl,inactive,–
COC(=O)c1ccc2cc(C(=O)OC)ccc2c1,–,-17.3% [at 18.9 µM]
C=CC1CO1 (stereo not given),inactive,–
CC(C)=CCCC(C)O (stereo not given),inactive,–
CCCCC(C)C(=O)O (stereo not given),inactive,–
CCCCCCCCCCCCCC(=O)O,inactive,–
CCCc1ncc(C(=O)O)s1,inactive,–
C=C(C)[C@@H]1CCC2=CCC[C@@H](C)[C@]2(C)C1,inactive,–
CCO/C=C1\N=C(c2ccccc2)OC1=O,inactive,–
CC1(C)CC(N)CC(C)(CN)C1 (stereo not given),inactive,–
O=C(O)CN(CCN(CC(=O)O)CC(=O)O)CC(=O)O,–,-20.1% [at 3.27 µM]
CCCCCCCC(=O)OCC(COC(=O)CCCCCCC)OC(=O)CCCCCCC,inactive,–
C=C1CCC2CC1C2(C)C (stereo not given),inactive,–
Nc1ccc2cc3ccc(N)cc3nc2c1,inactive,–
